# CYP2C19 inh = blocks human cytochrome P450 2C19 | inhibition, % at 5 µM | CYP2C19 Supersomes, luciferin-H EGE luminescence, 30 min | hit rate 21% among 96,000 | AID 778 | P33261;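 active = CYP2C19 inhibition above a set limit at 5 µM in the primary screen, cut at about 50% in these data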;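 also: plate controls were negative control wells for no effect and 2.5 mM tranylcypromine positive control for full effect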
# Target sequence (P33261 whole entry, looked up): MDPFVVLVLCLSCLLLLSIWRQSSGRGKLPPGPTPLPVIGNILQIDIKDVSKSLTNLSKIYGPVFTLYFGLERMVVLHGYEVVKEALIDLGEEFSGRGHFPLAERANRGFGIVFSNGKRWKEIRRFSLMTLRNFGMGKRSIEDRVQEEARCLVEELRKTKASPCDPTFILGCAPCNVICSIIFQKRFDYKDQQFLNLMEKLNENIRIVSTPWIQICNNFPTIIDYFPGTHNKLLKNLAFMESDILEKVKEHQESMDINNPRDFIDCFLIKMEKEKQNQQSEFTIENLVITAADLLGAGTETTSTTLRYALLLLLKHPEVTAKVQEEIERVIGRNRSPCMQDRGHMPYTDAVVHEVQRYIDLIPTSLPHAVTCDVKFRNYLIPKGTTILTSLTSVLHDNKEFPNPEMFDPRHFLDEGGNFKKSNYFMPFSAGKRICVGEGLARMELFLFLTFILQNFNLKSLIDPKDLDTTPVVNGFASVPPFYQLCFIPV
# CYP2C9 activ = increases human cytochrome P450 2C9 activity. activation factor at 5 µM. recombinant CYP2C9, luciferin-H conversion, luminescence; stronger effect = higher value; factor 1 = untreated enzyme, 0 = blocked. hit rate 1.4% among 96,000;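 active = activation factor of 2 or more for CYP2C9 at a 5 µM dose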;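 also: 0 = sulfaphenazole-blocked wells and 1 = vehicle-only wells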
# CYP2C9 inh = blocks human cytochrome P450 2C9. P11712. CYP2C9 Supersomes, luciferin-H conversion, luminescence. hit rate 20% among 96,000. inhibition, % at 5 µM;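 active = blocking of liver enzyme CYP2C9 beyond about 50% at 5 µM, limit read from the data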
# CD11b adhes inh = blocks human CD11b/CD18 adhesion to fibrinogen; AID 1497; P05107+P11215; inhibition, % at 10 µM; K562 CD11b/CD18 adhesion to fibrinogen, ATPlite luminescence; Mn2+ added to activate the integrin; hit rate 0.54% among 93,000;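 active = primary inhibition of 50% or more at 10 µM, then 40% or more on retest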
# CD11b adhes enh = enhancers of human CD11b/CD18 binding to fibrinogen; K562 CD11b/CD18 adhesion to fibrinogen, ATPlite luminescence; hit rate 0.07% among 93,000; AID 1499; activation, % at 10 µM; P05107+P11215;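 active = 10 µM primary screen giving 50% or more activity, confirmed by 40% or more on retest at that dose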
# CYP2C19 activ = activators of human cytochrome P450 2C19. P33261. activation factor at 5 µM. recombinant CYP2C19, luciferin-H EGE luminescence; stronger effect = higher value; 0 = fully inhibited enzyme, 1 = untreated enzyme. 96,000 tested, under 10 active;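 active = activation factor of at least 2 at 5 µM in the primary screen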;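 also: 0 = wells with 2.5 mM tranylcypromine and 1 = vehicle-only wells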
# An asterisk follows results filed as active; · = no result shown. An excerpt weighted towards active compounds, which were near 28% of everything screened.
SMILES,CYP2C19 inh,CYP2C9 activ,CYP2C9 inh,CD11b adhes inh,CD11b adhes enh,CYP2C19 activ
CCOC(=O)N1CCC(n2c(SCC(=O)OCc3ccccc3)nc3ccsc3c2=O)CC1,38,0.5,47,-7,2,0.6
O=C(OCCN=C1NS(=O)(=O)c2ccccc21)c1ccncc1,-19,0.2,78*,-4,-3,1.2
CC1CCCCN1C(=O)c1cnn2c(C(F)(F)F)cc(-c3ccco3)nc12 (configuration not stated),44,0.8,22,-11,0,0.6
CCc1ccc(NC(=O)COC(=O)C2(c3ccc(Cl)cc3)CCCC2)cc1,·,·,·,101,-6,·
N#Cc1c(N)nc2c(c1-c1cccc(O)c1)CCCCCC2,31,0.5,54*,·,·,0.7
Cc1ccc(NCc2nnc(SCC(=O)Nc3cccc(O)c3)n2CC2CCCO2)c(C)c1 (configuration not stated),67*,0.2,81*,23,-2,0.3
CCN(CC)CCCNC(=O)C1c2ccccc2C(=O)N(C)C1c1ccc(OC)cc1 (configuration not stated),-8,1,-2,2,-5,1.1
CCNC(=S)NNC(=O)c1cc(-c2cccc(C)c2)nc2ccccc12,4,0.5,52*,60*,-5,1
c1ccc(N2CCN(Cc3cn4cccnc4n3)CC2)cc1,33,1.1,-14,-7,-1,0.7
CN=C(C)c1c(O)c2ccccc2oc1=O,23,0.7,25,-10,-3,0.8
Cc1ccc(C(C)C)c(OCCNC(=S)Nc2cccc3ccccc23)c1,85*,0.2,84*,18,-10,0.1
O=C(Nc1c(F)c(F)c(F)c(F)c1F)C1CCCCC1,16,0.9,14,5,-3,0.8
COc1ccc(Cl)cc1S(=O)(=O)NCc1cccs1,97*,2.5*,-149,0,2,0
COc1ccc(S(N)(=O)=O)cc1C(=O)NCC1(N2CCCCC2)CCCCC1,1,1.1,-7,6,-1,1
O=C(COC(=O)c1ccccc1)c1ccc(Br)cc1,56*,0.9,13,8,2,0.4
COc1cccc(C(=O)NC2=NCCS2)c1OC,34,1.1,-6,0,-1,0.7
Cc1nc(SCC(=O)Nc2cccc(Cl)c2)n[nH]1,64*,0.8,23,-18,-3,0.4
COC(=O)c1ccccc1NC(=O)C(C)NS(=O)(=O)c1ccc(OC)cc1 (configuration not stated),57*,0.9,13,-1,4,0.4
COCCCNC(=O)CSC1=Nc2ccccc2C2=NC(CC(=O)NCc3ccccc3)C(=O)N12 (configuration not stated),4,0.8,22,0,0,1
Cc1ccc(CN(c2ccc(C(=O)NCc3ccc4c(c3)OCO4)cc2)S(C)(=O)=O)cc1,-13,0.8,22,-17,0,1.1
CCN(CC)C(=O)c1cccc(-c2ccc(OC)cc2)c1,69*,0.6,45,0,13,0.3
Cc1ccc(C(C(=O)NC2CCCCC2)N(Cc2ccco2)C(=O)C2COc3ccccc3O2)o1 (configuration not stated),5,0.6,38,-1,6,0.9
COc1cc(CC(=O)Nc2ccc(S(=O)(=O)N(C)C)cc2)cc(OC)c1OC,5,0.6,44,4,1,0.9
CC1=C(C)CS(=O)N(c2ccc(S(N)(=O)=O)cc2)C1 (configuration not stated),37,2.4*,-142,-1,-7,0.6
Cc1cc(C)cc(-n2c(SCC(=O)NCc3ccc4c(c3)OCO4)nc3ccccc3c2=O)c1,·,·,·,-1,15,·
SMILES,CYP2C19 inh,CYP2C9 activ,CYP2C9 inh,CD11b adhes inh,CD11b adhes enh,CYP2C19 activ
Nn1cc(-c2ccccc2)nc1SCC(=O)NCCN1C(=O)CSC1=O,60*,0.8,16,-2,1,0.4
COc1ccc(-c2nnc(SCc3cccc(C#N)c3)o2)cc1,20,1.1,-8,0,-5,0.8
COc1cccc(CNCc2ccc(SC)cc2)c1OC,100*,0.8,16,·,·,0
CCSc1nc(-c2ccc(OC)cc2)n(-c2nc3ccccc3s2)n1,12,0.5,54*,-5,4,0.9
Cc1ccnc(NC(=O)Nc2ccc(F)cc2)c1,18,0.7,27,-24,-3,0.8
COc1ccc(OC)c(C2=Nn3c(nnc3-c3cc(OC)c(OC)c(OC)c3)SC2)c1,60*,0.1,88*,2,0,0.4
Cc1ccc(-c2cc(C(=O)N3CCOCC3)c3ccccc3n2)cc1,70*,0.5,46,-7,-1,0.3
COCCn1c(C)c(C(=O)O)sc1=S,-8,1.2,-16,-8,3,1.1
Cc1cc(OCC(=O)NCCN2CCOCC2)ccc1Br,85*,1.1,-9,-22,2,0.2
Cc1cc(=O)oc(C)c1C(=O)n1nc(C)c2c1C[C@@H]1[C@H]2C1(C)C,31,0.4,62*,1,-1,0.7
CC(=O)NC(=S)Nc1ccc(NC(=O)COc2ccc(Cl)cc2Cl)cc1,3,1.2,-16,12,53*,1
Cc1cc(OC(=O)c2ccco2)c2c(C)cc(=O)oc2c1,-4,1.5,-49,1,0,1
C=CCn1c(C)cc(C(=O)CSc2nc3ccccc3c(=O)[nH]2)c1C,24,0.7,28,12,-1,0.8
CN(C)Cc1cc(CCNC(=O)c2ccc(Cl)cc2)ccc1O,-7,1.1,-6,8,-4,1.1
CCOc1ccc(S(=O)(=O)Nc2ccccc2SC)c2cccnc12,3,0.3,71*,·,·,1
CCC(CC)C1C(C#N)=C(N)Oc2n[nH]c(C)c21 (configuration not stated),82*,0.4,57*,-2,0,0.2
CCCCNC(=O)c1ccc2c(c1)N(CC)C(=O)c1ccccc1S2(=O)=O,46,0.1,90*,-1,-3,0.5
CCC1Oc2ccc(C)cc2N(CC(=O)NCc2cccc(OC)c2)C1=O (configuration not stated),94*,0.9,14,·,·,0.1
COc1ccccc1N(CC(O)CN1C(=O)NC(C)(C)C1=O)S(=O)(=O)c1ccc(C)cc1 (configuration not stated),94*,0.4,60*,3,-2,0.1
CCC(C)(C)c1nnc(NC(=O)c2ccc([N+](=O)[O-])cc2)s1,-5,1,3,5,-6,1
CCN(CC)S(=O)(=O)c1cccc(NC(=O)COC(=O)c2cc(C)oc2C)c1,64*,0,96*,21,-1,0.4
O=C(CSc1nnc(SCc2ccccc2)s1)NNC(=S)Nc1ccccc1,·,·,·,7,6,·
CC(=O)c1sc2nc(C)cc(C)c2c1N,-2,1,5,-6,1,1
CCn1c(C(C)NC(=O)c2ccc(OC)c(OC)c2)nc2ccccc21 (configuration not stated),22,0.9,13,3,-2,0.8
Cc1ccc(N2C(N)=C(C#N)C(c3cccs3)C3=C2CC(C)(C)CC3=O)cc1 (configuration not stated),42,0.2,80*,-46,8,0.6

# High-throughput results as filed in PubChem.
